What all share (assay): cell proliferation relative to vehicle (% of vehicle); higher = less growth inhibition
Common to all, as to conditions: 72 h

In test [1] the test system is U2932 TK216-resistant clone 2. The method, boiled down: (§1)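 Each of 348 targeted inhibitors was tested at 500 nM or 50 nM for 72 h on U2932 cells, both parental and two clones resistant to an ETS-targeting agent. Readout was by MTT with absorbance read on a Cytation 3. Proliferation appears as percent of proliferating cells relative to vehicle (DMSO).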
Test [2] has as its system U2932 TK216-resistant clone 3. The essentials: as §1
In test [3] the test system is U2932 parental. The essentials:
as §1

The structures appear in SMILES notation. Counter-ions that a name gives are not always drawn.

Take `O=P1(NCCCl)OCCCN1CCCl` (centres undefined) [Ifosfamide]: the cell proliferation in test [1] (50 nM) came out at 108; in test [1] (500 nM) it was 107; in test [2] (50 nM) it was 102; in test [2] (500 nM) it was 103; in test [3] (50 nM), 103; in test [3] (500 nM) it was 93.4.

For the compound `N[C@@H]1C[C@H]1c1ccccc1` [Tranylcypromine (2-PCPA) HCl], the cell proliferation in test [1] (50 nM) amounted to 108; in test [1] (500 nM) it was 107; in test [2] (50 nM), 111; in test [2] (500 nM) it was 102; in test [3] (50 nM) it was 101; in test [3] (500 nM), 100.

Take `Cn1c(CCCC(=O)O)nc2cc(N(CCCl)CCCl)ccc21` [Bendamustine HCl]: the cell proliferation in test [1] (50 nM) turned out to be 111; in test [1] (500 nM), 108; in test [2] (50 nM) it was 102; in test [2] (500 nM), 102; in test [3] (50 nM), 99.3; in test [3] (500 nM), 90.2.

As for `Cn1cc(C2=C(c3cn(C4CCN(Cc5ccccn5)CC4)c4ccccc34)C(=O)NC2=O)c2ccccc21`, the cell proliferation in test [1] (50 nM) is 110; in test [1] (500 nM) it was 103; in test [2] (50 nM), 99.8; in test [2] (500 nM), 97.1; in test [3] (50 nM), 103; in test [3] (500 nM), 107.

In the case of `C/C(=C\c1csc(C)n1)[C@@H]1C[C@@H]2O[C@@H]2CCC[C@H](C)[C@H](O)[C@@H](C)C(=O)C(C)(C)[C@@H](O)CC(=O)O1` [Epothilone A], the cell proliferation in test [1] (50 nM) turned out to be 12.4; in test [1] (500 nM), 10; in test [2] (50 nM) it was 7.03; in test [2] (500 nM), 9.75; in test [3] (50 nM) it was 9.49; in test [3] (500 nM) it was 10.1.

As for `CC1=C(O)C(=O)C=C2C1=CC=C1[C@@]2(C)CC[C@@]2(C)[C@@H]3C[C@](C)(C(=O)O)CC[C@]3(C)CC[C@]12C` [Celastrol], the cell proliferation in test [1] (50 nM) amounted to 77.9; in test [1] (500 nM), 18.8; in test [2] (50 nM), 85; in test [2] (500 nM), 27.8; in test [3] (50 nM), 80.6; in test [3] (500 nM), 24.1.

With `O=C(O)C(=O)c1cn(Cc2ccccc2)c2ccc(-c3ccc(OC(F)(F)F)cc3)cc12` [Tiplaxtinin (PAI-039)], the cell proliferation in test [1] (50 nM) is 99.5; in test [1] (500 nM) it was 93.1; in test [2] (50 nM), 100; in test [2] (500 nM), 98.5; in test [3] (50 nM), 102; in test [3] (500 nM), 99.3.

In the case of `COc1ccc(C[C@H]2NC[C@H](O)[C@H]2OC(C)=O)cc1` [Anisomycin], the cell proliferation in test [1] (50 nM) worked out at 55.2; in test [1] (500 nM) it was 25.4; in test [2] (50 nM), 69; in test [2] (500 nM), 29.3; in test [3] (50 nM), 66.9; in test [3] (500 nM), 20.5.

In the case of `COc1cc2c(cc1OC)C1CC(=O)C(CC(C)C)CN1CC2` (centres undefined) [Tetrabenazine (Xenazine)], the cell proliferation in test [1] (50 nM) amounted to 101; in test [1] (500 nM) it was 96.2; in test [2] (50 nM) it was 106; in test [2] (500 nM), 107; in test [3] (50 nM) it was 103; in test [3] (500 nM), 93.2.

For `CC(=O)OC(C)(C)/C=C/C(=O)[C@](C)(O)[C@H]1[C@H](O)C[C@@]2(C)[C@@H]3CC=C4[C@H](C[C@H](O)C(=O)C4(C)C)[C@]3(C)C(=O)C[C@]12C` [Cucurbitacin B], the cell proliferation was -2.74 in test [1] (50 nM); -3.79 in test [1] (500 nM); 0.167 in test [2] (50 nM); -2.48 in test [2] (500 nM); -0.672 in test [3] (50 nM); -0.512 in test [3] (500 nM).

With `CC(O)(CS(=O)(=O)c1ccc(F)cc1)C(=O)Nc1ccc(C#N)c(C(F)(F)F)c1` (centres undefined) [Bicalutamide], the cell proliferation in test [1] (50 nM) turned out to be 109; in test [1] (500 nM), 104; in test [2] (50 nM), 103; in test [2] (500 nM), 97.8; in test [3] (50 nM) it was 102; in test [3] (500 nM) it was 96.5.

For the compound `O=S(=O)(CC1CS1)c1ccc(Oc2ccccc2)cc1` (centres undefined), the cell proliferation in test [1] (50 nM) turned out to be 102; in test [1] (500 nM), 97.6; in test [2] (50 nM), 98.2; in test [2] (500 nM), 104; in test [3] (50 nM), 95.5; in test [3] (500 nM) it was 99.7.

On to `Cc1sc2c(c1C)C(c1ccc(Cl)cc1)=N[C@@H](CC(=O)OC(C)(C)C)c1nnc(C)n1-2`, for which the cell proliferation in test [1] (50 nM) amounted to 91; in test [1] (500 nM), 58.9; in test [2] (50 nM) it was 77.2; in test [2] (500 nM), 57.4; in test [3] (50 nM), 92.1; in test [3] (500 nM), 55.1.

Take `O=C(O)CCCc1ccc(N(CCCl)CCCl)cc1` [Chloroambucil]: the cell proliferation in test [1] (50 nM) came out at 101; in test [1] (500 nM), 99.4; in test [2] (50 nM) it was 98.4; in test [2] (500 nM), 101; in test [3] (50 nM), 99.7; in test [3] (500 nM), 98.7.

The values above are taken from the supplement of paper PMC13172266.
